The values that follow come from ChEMBL document CHEMBL1961873, “Compounds: GSK PKIS; Assays: Nanosyn kinase panel” (2012).

SMILES strings stand for the structures.

Experiment [1] has as its target Mitogen-activated protein kinase kinase kinase kinase 4 (Homo sapiens) (UniProt O95819). The conditions noted are these: at 1 µM.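 Note: reported figure is an averaged inhibition value.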
The target of experiment [2] is Dual specificity mitogen-activated protein kinase kinase 1 (Homo sapiens) (UniProt Q02750). The conditions noted are these: at 0.1 µM.
Experiment [3] has the same target. Particulars: at 1 µM.
For experiment [4], the target named is Misshapen-like kinase 1 (Homo sapiens) (UniProt Q8N4C8). Particulars: at 0.1 µM.
The target is the same in experiment [5]. The conditions noted are these: at 1 µM.
In experiment [6] the target is T1, Serine/threonine-protein kinase 4 (Homo sapiens) (UniProt Q13043).
T1 sequence (whole entry): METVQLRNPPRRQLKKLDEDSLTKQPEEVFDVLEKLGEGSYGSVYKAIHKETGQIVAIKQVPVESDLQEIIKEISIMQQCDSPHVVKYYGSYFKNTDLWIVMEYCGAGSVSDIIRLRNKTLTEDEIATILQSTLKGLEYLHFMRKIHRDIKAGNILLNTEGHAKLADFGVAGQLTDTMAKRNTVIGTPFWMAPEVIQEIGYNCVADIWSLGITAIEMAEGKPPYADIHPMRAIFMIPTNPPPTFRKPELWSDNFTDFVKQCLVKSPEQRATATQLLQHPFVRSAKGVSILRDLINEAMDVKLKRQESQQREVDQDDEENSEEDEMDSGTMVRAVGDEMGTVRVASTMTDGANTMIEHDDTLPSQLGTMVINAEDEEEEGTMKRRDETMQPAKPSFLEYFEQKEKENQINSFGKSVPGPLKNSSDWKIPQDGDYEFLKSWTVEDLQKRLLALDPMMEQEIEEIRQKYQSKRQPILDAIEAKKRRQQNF
The conditions noted are these: at 0.1 µM.

Experiment [7] addresses T1, Serine/threonine-protein kinase 4 (Homo sapiens). Particulars: at 1 µM.
For experiment [8], the target named is T2, Serine/threonine-protein kinase 3 (Homo sapiens) (UniProt Q13188).
T2 sequence (whole entry): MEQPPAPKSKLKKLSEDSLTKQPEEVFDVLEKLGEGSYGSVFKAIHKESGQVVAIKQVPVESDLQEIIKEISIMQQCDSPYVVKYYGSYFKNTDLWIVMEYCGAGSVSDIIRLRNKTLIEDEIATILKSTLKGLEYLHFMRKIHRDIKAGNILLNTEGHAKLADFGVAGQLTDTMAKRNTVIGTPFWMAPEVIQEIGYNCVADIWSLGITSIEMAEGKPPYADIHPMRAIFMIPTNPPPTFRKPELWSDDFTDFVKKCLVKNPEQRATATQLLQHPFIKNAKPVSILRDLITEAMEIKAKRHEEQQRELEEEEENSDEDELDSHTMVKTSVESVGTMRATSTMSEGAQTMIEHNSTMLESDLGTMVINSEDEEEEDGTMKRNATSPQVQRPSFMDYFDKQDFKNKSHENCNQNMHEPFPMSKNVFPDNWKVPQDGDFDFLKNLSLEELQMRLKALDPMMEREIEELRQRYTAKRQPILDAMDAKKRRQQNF
Particulars: at 0.1 µM.

Experiment [9] deals with T2, Serine/threonine-protein kinase 3 (Homo sapiens). The conditions noted are these: at 1 µM.
In experiment [10] the target is Serine/threonine-protein kinase 26 (Homo sapiens) (UniProt Q9P289). Particulars: at 0.1 µM.
Serine/threonine-protein kinase 26 (Homo sapiens), sequence (Q9P289 2-416 limits assumed): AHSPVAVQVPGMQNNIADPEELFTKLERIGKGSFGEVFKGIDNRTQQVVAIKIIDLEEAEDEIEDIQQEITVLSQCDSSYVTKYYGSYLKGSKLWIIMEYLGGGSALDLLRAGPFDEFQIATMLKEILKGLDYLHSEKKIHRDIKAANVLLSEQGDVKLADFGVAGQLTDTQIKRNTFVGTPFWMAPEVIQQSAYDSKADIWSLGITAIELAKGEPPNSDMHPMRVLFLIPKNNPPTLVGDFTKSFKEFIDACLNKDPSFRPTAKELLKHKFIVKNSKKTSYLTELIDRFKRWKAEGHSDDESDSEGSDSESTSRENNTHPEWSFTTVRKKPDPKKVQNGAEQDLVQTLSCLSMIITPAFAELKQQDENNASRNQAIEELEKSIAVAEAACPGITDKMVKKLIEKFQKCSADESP

Misshapen-like kinase 1 (Homo sapiens), sequence (Q8N4C8 whole entry, looked up): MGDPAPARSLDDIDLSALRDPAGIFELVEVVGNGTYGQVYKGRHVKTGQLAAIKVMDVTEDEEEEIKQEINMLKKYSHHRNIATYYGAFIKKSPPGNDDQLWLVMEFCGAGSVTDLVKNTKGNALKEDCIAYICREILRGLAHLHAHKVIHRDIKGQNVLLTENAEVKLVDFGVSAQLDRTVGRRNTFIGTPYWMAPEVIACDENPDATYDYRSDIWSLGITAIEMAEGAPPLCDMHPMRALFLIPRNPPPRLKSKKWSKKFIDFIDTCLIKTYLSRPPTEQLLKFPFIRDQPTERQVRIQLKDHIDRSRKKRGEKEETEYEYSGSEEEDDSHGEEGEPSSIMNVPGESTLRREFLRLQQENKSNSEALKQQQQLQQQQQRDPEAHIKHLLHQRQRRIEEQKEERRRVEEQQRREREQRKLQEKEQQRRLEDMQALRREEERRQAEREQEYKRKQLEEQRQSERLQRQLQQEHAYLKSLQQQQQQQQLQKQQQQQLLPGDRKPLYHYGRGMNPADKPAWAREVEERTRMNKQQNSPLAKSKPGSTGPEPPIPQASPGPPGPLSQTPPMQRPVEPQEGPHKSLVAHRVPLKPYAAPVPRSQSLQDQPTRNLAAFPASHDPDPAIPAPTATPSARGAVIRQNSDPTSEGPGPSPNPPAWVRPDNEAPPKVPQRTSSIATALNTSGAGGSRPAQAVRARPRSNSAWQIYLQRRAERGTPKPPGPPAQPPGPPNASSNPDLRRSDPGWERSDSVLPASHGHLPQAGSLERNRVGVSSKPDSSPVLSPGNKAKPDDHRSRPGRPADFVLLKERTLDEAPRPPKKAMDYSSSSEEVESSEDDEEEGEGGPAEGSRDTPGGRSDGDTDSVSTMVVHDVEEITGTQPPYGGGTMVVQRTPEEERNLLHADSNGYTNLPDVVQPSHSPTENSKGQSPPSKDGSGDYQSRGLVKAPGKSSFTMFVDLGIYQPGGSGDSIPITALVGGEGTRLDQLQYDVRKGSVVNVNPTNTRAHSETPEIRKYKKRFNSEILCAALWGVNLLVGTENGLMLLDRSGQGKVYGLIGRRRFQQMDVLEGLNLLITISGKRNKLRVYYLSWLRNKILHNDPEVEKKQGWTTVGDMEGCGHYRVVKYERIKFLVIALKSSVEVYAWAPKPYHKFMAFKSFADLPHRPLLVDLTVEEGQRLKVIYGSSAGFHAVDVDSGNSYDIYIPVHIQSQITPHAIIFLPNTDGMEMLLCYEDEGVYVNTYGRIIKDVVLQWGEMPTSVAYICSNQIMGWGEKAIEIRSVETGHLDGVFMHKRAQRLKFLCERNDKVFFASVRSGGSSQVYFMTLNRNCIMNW
Mitogen-activated protein kinase kinase kinase kinase 4 (Homo sapiens), sequence (O95819 2-1239 limits assumed): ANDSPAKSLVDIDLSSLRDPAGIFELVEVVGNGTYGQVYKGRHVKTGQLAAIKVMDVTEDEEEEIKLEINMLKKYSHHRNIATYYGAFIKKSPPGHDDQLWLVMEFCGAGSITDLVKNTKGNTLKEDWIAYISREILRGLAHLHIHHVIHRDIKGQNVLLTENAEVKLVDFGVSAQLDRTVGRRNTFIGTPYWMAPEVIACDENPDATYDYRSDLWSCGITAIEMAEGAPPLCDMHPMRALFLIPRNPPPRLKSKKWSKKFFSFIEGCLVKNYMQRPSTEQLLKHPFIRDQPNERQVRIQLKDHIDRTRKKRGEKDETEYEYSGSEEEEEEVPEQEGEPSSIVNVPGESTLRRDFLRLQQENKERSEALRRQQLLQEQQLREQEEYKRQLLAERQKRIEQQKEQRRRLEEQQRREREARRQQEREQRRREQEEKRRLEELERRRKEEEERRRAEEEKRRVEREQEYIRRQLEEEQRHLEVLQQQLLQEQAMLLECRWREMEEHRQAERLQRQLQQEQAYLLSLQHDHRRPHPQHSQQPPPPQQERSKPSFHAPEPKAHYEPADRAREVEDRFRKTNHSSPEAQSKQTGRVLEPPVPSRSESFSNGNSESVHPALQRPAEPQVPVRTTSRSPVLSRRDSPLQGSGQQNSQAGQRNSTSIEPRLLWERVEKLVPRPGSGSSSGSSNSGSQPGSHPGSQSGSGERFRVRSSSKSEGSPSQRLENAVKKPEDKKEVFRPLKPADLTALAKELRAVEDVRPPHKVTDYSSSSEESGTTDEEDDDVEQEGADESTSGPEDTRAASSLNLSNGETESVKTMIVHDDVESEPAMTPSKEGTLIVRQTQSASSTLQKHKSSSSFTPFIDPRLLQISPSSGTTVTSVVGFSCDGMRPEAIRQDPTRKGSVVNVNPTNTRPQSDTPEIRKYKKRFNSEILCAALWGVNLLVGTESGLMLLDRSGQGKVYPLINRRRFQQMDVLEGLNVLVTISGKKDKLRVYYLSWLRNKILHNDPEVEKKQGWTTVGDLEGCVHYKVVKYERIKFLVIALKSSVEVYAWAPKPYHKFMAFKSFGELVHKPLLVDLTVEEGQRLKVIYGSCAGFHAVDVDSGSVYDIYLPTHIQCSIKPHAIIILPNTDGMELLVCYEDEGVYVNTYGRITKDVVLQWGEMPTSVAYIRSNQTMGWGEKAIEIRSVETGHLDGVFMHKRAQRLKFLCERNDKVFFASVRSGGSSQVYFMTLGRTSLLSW
Dual specificity mitogen-activated protein kinase kinase 1 (Homo sapiens), sequence (Q02750 whole entry): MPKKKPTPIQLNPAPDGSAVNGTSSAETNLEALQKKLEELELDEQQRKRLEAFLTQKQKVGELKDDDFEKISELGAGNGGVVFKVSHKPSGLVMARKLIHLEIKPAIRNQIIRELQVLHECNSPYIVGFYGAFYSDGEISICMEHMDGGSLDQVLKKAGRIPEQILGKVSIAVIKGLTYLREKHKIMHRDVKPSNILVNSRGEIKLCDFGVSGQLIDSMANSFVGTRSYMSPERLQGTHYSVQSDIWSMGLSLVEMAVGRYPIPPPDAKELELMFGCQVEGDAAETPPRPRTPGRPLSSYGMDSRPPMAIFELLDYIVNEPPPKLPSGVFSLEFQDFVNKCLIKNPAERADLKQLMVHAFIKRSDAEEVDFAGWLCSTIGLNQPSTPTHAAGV

The term inhibition denotes the change of the read-out against control, counted positive when it falls. As for `Cc1ccc(C(=O)NC(C)C)cc1-c1ccc(C(=O)NCC2CC2)cc1`, the inhibition in [1] is 1.81%; in [2], -2.99%; in experiment [3], -1.83%; in experiment [4], -3.61%; in [5], -1.09%; in experiment [6], -3.24%. The inhibition in [7] is -3.63%; in experiment [8], -4.19%; in [9], -4.98%; in [10] it was 2.16%.

Consider `COc1cc(Nc2ncc3c(C)nc(-c4cccc(C(F)(F)F)c4)n3n2)cc(OC)c1OC`, for which the inhibition in experiment [1] was found to be 34%; in [2], 4.45%; in experiment [3], 10.7%; in experiment [4], 10.5%; in experiment [5] it was 29.2%; in experiment [6], 7.12%. The inhibition in experiment [7] stood at 17.8%; in experiment [8], 6.69%; in [9], 13.2%; in experiment [10] it was 0.97%.

Turning to `Fc1ccc(-c2ncn(C3CCNCC3)c2-c2ccnc(Oc3ccc(Oc4ccccc4)cc3)n2)cc1`, the inhibition in experiment [1] is 7.43%; in [2], 4.35%; in experiment [3], 7.53%; in experiment [4], 5.29%; in experiment [5] it was 9.38%; in experiment [6], 2.43%. Further, the inhibition in experiment [7] was 4.68%; in [8], 4.83%; in experiment [9], 5.3%; in experiment [10], -1.41%.

Regarding `O=C1Nc2ccccc2/C1=C/Nc1ccc(-n2cncn2)cc1`, the inhibition in experiment [1] is 65.8%; in experiment [2], 6.13%; in experiment [3], 6.15%; in experiment [4], 15.3%; in experiment [5], 56.5%; in experiment [6] it was 14.9%. Moreover, the inhibition in [7] is 54.4%; in experiment [8] it was 9.7%; in experiment [9], 35.7%; in experiment [10], -0.63%.

Turning to `NCc1ccc(-n2c(-c3nonc3N)nc3cnccc32)cc1`, the inhibition in experiment [1] worked out at 20.3%; in experiment [2], 8.09%; in experiment [3], 8.5%; in experiment [4] it was 11.2%; in experiment [5] it was 16.3%; in experiment [6], 9.89%. Further, the inhibition in [7] was 19.6%; in experiment [8], 10.2%; in experiment [9], 13.1%; in experiment [10], 0.95%.

As for `CCc1ccc(Oc2nccc(-c3c(-c4ccc(F)cc4)ncn3C3CCNCC3)n2)cc1`, the inhibition stood at 11.4% in experiment [1]; 3.92% in [2]; 8.98% in experiment [3]; 4.83% in [4]; 12.1% in [5]; 3.84% in experiment [6]. Besides, the inhibition is 5.43% in experiment [7], 5.44% in experiment [8], 5.88% in [9] and 0.4% in experiment [10].

Consider `COc1ccc(-c2ccc3c(NC(=O)C4CC4)n[nH]c3n2)cc1`, for which the inhibition in experiment [1] turned out to be 33%; in experiment [2] it was 2.82%; in experiment [3], 2.1%; in experiment [4], 5.24%; in [5], 21.8%; in [6] it was 2.12%. In addition, the inhibition in experiment [7] is 4.96%; in experiment [8], 2.09%; in experiment [9] it was 5.21%; in experiment [10], -1.38%.

Turning to `CN1CCN(CCCNc2nc3ccc(Oc4ccc(NC(=O)Nc5cc(C(F)(F)F)ccc5F)cc4)cc3[nH]2)CC1`, the inhibition in experiment [1] was 2.12%; in experiment [2], 2.3%; in [3], 1.94%; in experiment [4] it was 1.67%; in experiment [5], 1.26%; in [6], 3.59%. Also, the inhibition in experiment [7] was 3.57%; in [8], 2.61%; in experiment [9] it was 3.55%; in experiment [10] it was 1.41%.

For `Fc1ccc(-c2ncn(C3CCNCC3)c2-c2ccnc(Oc3ccc(F)c(F)c3)n2)cc1`, the inhibition was determined as 10.9% in experiment [1]; 3.03% in [2]; 3.8% in experiment [3]; 8.56% in experiment [4]; 12% in experiment [5]; 7.1% in [6]. Also, the inhibition was 7.9% in [7], 10.2% in experiment [8], 9.55% in experiment [9] and 1.93% in experiment [10].

Take `O=C(Nc1ccc(Oc2ccc3[nH]c(NC(=O)c4ccccc4)nc3c2)cc1)Nc1cc(C(F)(F)F)ccc1F`: the inhibition in experiment [1] is 5.89%; in [2], 2.91%; in experiment [3], 2.61%; in [4] it was 3.26%; in [5] it was 4.54%; in [6] it was 5.74%. In addition, the inhibition came to 10.6% in experiment [7], 5.74% in experiment [8], 8.42% in experiment [9] and 0.36% in experiment [10].

On to `O=C(NCC1CC1)c1ccc(-c2cccc(C(=O)NC3CC3)c2)cc1`, for which the inhibition in [1] is 2.03%; in [2] it was 3.01%; in experiment [3] it was 1.66%; in experiment [4], 2.89%; in [5], -1.8%; in experiment [6], 4.49%. The inhibition in experiment [7] is 5.3%; in [8] it was 4.78%; in [9], 3.31%; in experiment [10] it was -2.14%.

As for `NC(=O)c1ccc(Oc2nccc(-c3c(-c4ccc(F)cc4)ncn3C3CCNCC3)n2)cc1`, the inhibition in experiment [1] worked out at 3.93%; in experiment [2], 4.51%; in [3] it was 4.62%; in experiment [4], 6.11%; in experiment [5], 6.81%; in experiment [6], 4.07%. Moreover, the inhibition is 4.99% in experiment [7], 8.2% in [8], 7.98% in experiment [9] and -1.23% in experiment [10].

On to `COC(=O)Nc1nc2ccc(Sc3ccc(NC(=O)Nc4cc(C(F)(F)F)ccc4F)cc3)cc2[nH]1`, for which the inhibition in experiment [1] was 7.12%; in [2], -0.42%; in experiment [3], 0.12%; in [4] it was 0.07%; in [5] it was 0.67%; in experiment [6] it was 2.61%. In addition, the inhibition in [7] is 3.26%; in experiment [8], 2.16%; in [9], 1.83%; in experiment [10], 1.18%.

For `NC(=O)Cc1ccccc1Oc1nccc(-c2c(-c3ccc(F)cc3)ncn2C2CCNCC2)n1`, the inhibition in [1] was determined as 6.68%; in experiment [2], 2.01%; in experiment [3], 2.53%; in [4] it was 4.37%; in experiment [5], 6.95%; in experiment [6], 1.4%. Moreover, the inhibition in experiment [7] is 3.79%; in experiment [8], 2.69%; in experiment [9] it was 4.24%; in [10], -0.95%.

In the case of `COc1ccc2cc(-c3c(-c4ccncc4)nc(-c4ccc([S+](C)[O-])cc4C)n3C)ccc2c1` (stereo not given), the inhibition in experiment [1] was 17.7%; in experiment [2] it was -0.9%; in [3], -1.09%; in [4], 0.1%; in [5], 12.5%; in experiment [6], -2.13%. In addition, the inhibition in experiment [7] is 7.66%; in experiment [8] it was -0.9%; in [9] it was 17.3%; in experiment [10] it was 0.68%.

As for `C[C@@H](Oc1cc(-n2cnc3ccc(OCC4CCN(C)CC4)cc32)sc1C(N)=O)c1ccccc1Cl`, the inhibition amounted to 11.6% in experiment [1]; 6.35% in experiment [2]; 5.61% in [3]; 6.3% in [4]; 10.1% in experiment [5]; 14.8% in [6]. Moreover, the inhibition was 56.7% in experiment [7], 11.7% in [8], 39.7% in experiment [9] and -8.39% in experiment [10].

With `CN(C)c1ccc2c(c1)/C(=C/Nc1ccc(S(N)(=O)=O)cc1)C(=O)N2`, the inhibition in [1] was 70%; in [2], 2.52%; in experiment [3], 6.25%; in [4] it was 18.1%; in [5] it was 63.6%; in experiment [6] it was 44.2%. The inhibition is 71.7% in experiment [7], 32.3% in [8], 68% in experiment [9] and 0.49% in [10].
